Drawing on PubChem BioAssay (NCATS), this text covers outcome and max response for 16 compounds.

The structures appear in SMILES notation. Inconclusive results are not listed. Active and inactive are the calls of the source. The call rests on the fitted dose curve; in most records, active means well fitted inhibition curve with a large enough effect; inconclusive means small, poorly fitted or top-dose-only effect; inactive means flat fitted curve, though single readings scatter. Where a SMILES comes first, the peptide text is derived from it.
On the % scale 0 is the no-effect control and ±100 the full control effect.

The test system of this test is HaCat. The test can be described thus: Cytotoxic Profiling of Annotated Libraries Using Quantitative High-Throughput Screening (AID 1296008). Further: nearly all actives have a fitted effect of over 60% in size. The settings on record: Five cell lines viability, CellTiter-Glo ATP luminescence, 48-72 h; max response: active compounds read low. The method, boiled down: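 Cells exposed to compounds for 48 or 72 hr at 37 degrees Celsius. Viability read as ATP-coupled luminescence with CellTiter-Glo after 10 min at room temperature.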
A general note: ATP-based viability assays read luminescence as a measure of living cells.
For `CC(Oc1c(Cl)cccc1Cl)C1=NCCN1` (stereo unspecified), the compound was classed as inactive.
For the compound `O=[N+]([O-])c1cncn1CCN1CCOCC1`, the max response was -14.4% (inactive).
`CC(=O)O[C@@H]1CC2C3CCc4cc(OC(=O)c5ccccc5)ccc4C3CCC2(C)[C@H]1OC(C)=O` (stereo partly specified): the call was inactive.
As for `CCN(CC)C(=O)C1CN2CCc3cc(OC)c(OC)cc3C2CC1OC(C)=O` (stereo unspecified), the compound was classed as inactive.
Consider `CC(=O)N[C@@H](CO)C(=O)N[C@@H](CC(=O)O)C(=O)N[C@@H](CCCCN)C(=O)N1CCC[C@H]1C(=O)O` (Ac-SDKP-OH), for which the max response is -26.1% (inactive).
On to `CN(C)CCN(Cc1ccsc1)c1ccccn1`, for which the outcome was inactive.
For `CCCCCCOC(=O)NC(=N)c1ccc(NCc2nc3cc(C(=O)N(CCC(=O)OCC)c4ccccn4)ccc3n2C)cc1`, the result was inactive.
`CC(=O)/C=C/C=C1/C2CCC(C2)C1(C)C` (stereo unspecified): the max response was -7.21% (inactive).
On the same count and under the same terms, then `CCCCOC(=O)CCCCCCCCC(=O)OCCCC`, with -1.87% (inactive); and `CC1(C)O[C@@H]2C[C@H]3[C@@H]4CCC5=CC(=O)C=C[C@]5(C)[C@@]4(F)[C@@H](O)C[C@]3(C)[C@]2(C(=O)CO)O1`, with -7.17% (inactive).
With `Cc1cccc(OCC(O)CNC(C)(C)C)c1C` (stereo unspecified), the compound was classed as inactive.
The same measure, in the same setting: the result for `CCCCC(O)/C=C(C)/C=C/C=C/C(=O)N1CCCC1=O` (stereo unspecified) reads “inactive”.
In the case of `CC(=O)N(CC(=O)N(C)C)c1ccccc1`, the max response is -4.61% (inactive).
With `C[C@H]1C[C@@H]2[C@H]([C@@H](O)C[C@@]3(C)[C@H]2CC[C@]3(O)C(=O)CO)[C@@]2(C)C=CC(=O)C=C12`, the compound was classed as inactive.
`Cc1[nH]cnc1-c1ccc(Cl)cc1`: the max response is -6.75% (inactive).
Regarding `O=C(c1ccco1)N1CCNCC1`, the outcome was inactive.
